The text below walks through data of PubChem BioAssay AID434970 (Sanford-Burnham Center for Chemical Genomics, 2010).

Each structure is given as a SMILES string. The whole screen tested about 11,000 compounds, of which about 310 (2.8%) were called active. This is one part of a sample in which actives are shown more often than they occur. Cut-off read from the data, not from the text of the source: active = activity change below about -85%; inactive = the rest.

In the experiment the test system is intestinal alkaline phosphatase [Mus musculus]. Nature of the experiment: mouse intestinal phosphatase enzyme activation – biochemical, luminescence, single concentration, confirmation (AID 434970). To be noted: purified mouse IAP, CDP-Star luminescence, 30 min, at 10 µM; activation factor: measured here: IAP activation factor, stronger effect = higher value; activity change, negative = activation: stronger effect = lower value.
In the case of `Cc1ccc(CN2C3CCCC2CC(NC(=O)Nc2cccc(F)c2)C3)cc1` (stereo not given), the activation factor amounted to 4.48 and the activity change, negative = activation is -348% (active).
For `Cc1cc(C)cc(NC(=S)NC2CC3CCCC(C2)N3Cc2cccs2)c1` (stereo not given), the activation factor stood at 2.5 and the activity change, negative = activation is -150% (active).
On the same counts, the results for `Clc1ccc(C(c2ccc(Cl)cc2)n2cc[n+](CC(OCc3ccc(Cl)cc3Cl)c3ccc(Cl)cc3Cl)c2)cc1` (stereo not given) are 31 and -3000% (active).
Consider `O=C(Cc1ccccc1)Oc1ccccc1N1C(=O)CCC1=O`, for which the activation factor turned out to be 1.07 and the activity change, negative = activation is -7.1% (inactive).
For `CSc1ccc(C(=O)C(C)(C)N2CCOCC2)cc1`, in that order: 0.965 and 3.5% (inactive).
For `CN1CCN(Cc2cc(C(C)(C)C)c(O)c(C(C)(C)C)c2)CC1`, in that order: 0.944 and 5.6% (inactive).
For `CCOC(=O)c1c(-n2c(C)cc(C=C3C(=O)NC(=S)NC3=O)c2C)sc2c1CCCC2`, the activation factor came to 0.649 and the activity change, negative = activation is 35.1% (inactive).
Turning to `CCOc1ccc2nc(N3CCC(C(=O)N4CCC5(CC4)OCCO5)CC3)sc2c1`, the activation factor worked out at 0.97 and the activity change, negative = activation was 3% (inactive).
For `CCOP(=O)(C(NC(=O)c1ccccc1Cl)=C(Cl)Cl)c1ccccc1` (stereo not given), the activation factor came out at 1.07 and the activity change, negative = activation was -6.55% (inactive).
In the case of `CCOC(=O)c1ccc(N2C(=O)CC(N3CC=C(c4ccc(F)cc4)CC3)C2=O)cc1` (stereo not given), the activation factor is 0.996 and the activity change, negative = activation was 0.45% (inactive).
For `Cc1ccc(CN2C3CCCC2CC(NC(=S)NCc2ccccc2)C3)cc1` (stereo not given), in that order: 2.88 and -188% (active).
On the same counts, the results for `Cc1nc2cc(F)ccc2n1C1CCN(Cc2nnnn2CCc2ccccc2)CC1` are 1.13 and -13.2% (inactive).
Turning to `CC1(C)CSC(Nc2ccc(F)c(Cl)c2)=N1`, the activation factor was determined as 0.924 and the activity change, negative = activation was 7.6% (inactive).
On the same counts, the results for `COc1ccc(-n2c(=O)[nH]c3ccccc3c2=O)c(OC)c1` are 1.08 and -7.55% (inactive).
For `CCc1ccc(N2C(=O)NC(=O)C(Cc3ccc(OC)cc3OC)C2=O)cc1` (stereo not given), in that order: 1.06 and -5.6% (inactive).
On the same counts, the results for `O=[N+]([O-])c1cc(S(=O)(=O)c2ccc(O)c([N+](=O)[O-])c2)ccc1O` are 0.471 and 52.9% (inactive).
With `COc1ccc(P2(=O)Nc3ccccc3N2)cc1`, the activation factor was 0.951 and the activity change, negative = activation is 4.95% (inactive).
For `CC(CO)(CO)N=Cc1c(O)n(-c2cccc3ccccc23)c(=O)[nH]c1=O`, in that order: 1.12 and -12.2% (inactive).
Consider `Cc1cc(NC(=O)COC(=O)c2c(C)nn(Cc3ccccc3)c2Cl)no1`, for which the activation factor was 0.971 and the activity change, negative = activation was 2.9% (inactive).
For `O=C(Cn1cnc2ccccc2c1=O)NCCC(=O)N1CCC2(CC1)OCCO2`, in that order: 1.09 and -9.25% (inactive).
